“And” between values parts separate entries of the source, which are not always exact repeats. Equal values may be shown once. Unmarked numbers belong to inactive results. Records with an inconclusive call do not appear. The source made the active and inactive calls. Unless noted, calls follow the shape of the dose curve; as a rule, active = well fitted curve in the direction sought with a large enough effect; inconclusive = small, poorly fitted or top-dose-only effect, or another doubt; inactive = no such curve, though single readings can be large; an effect the other way counts as inactive or inconclusive.

Experiment [1] concerns the target Mitogen-activated protein kinase 10 (Mus musculus) (UniProt Q61831). The experiment in a line: JNK3 AlphaScreen Assay (AID 530; active = well fitted curve in either direction with a large enough effect, not every such curve was filed as active;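 also: kinase came from lysate of stimulated human HepG2 cells; signal reports phosphorylation of biotinylated GST-cJun 1-79 at Ser73 with 10 µM ATP; % is scaled to controls: 0 for no effect and ±100 for the full control effect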). In outline:
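Room-temperature AlphaScreen kinase assay; pre-activated HepG2 lysate as JNK3 source, biotin-GST-cJun(1-79) substrate, 10 uM ATP, compound 15 min preincubation.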

The nature of experiment [2]: Cell Viability - HUV-EC-C (AID 542). Also: nearly all actives have a fitted effect of over 35% in size. Also: potency is read from the fitted curve at half-maximal effect. In outline: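 HUV-EC-C normal human vascular endothelial cells, 1000 cells/well, pre-incubated 5 hr at 37 °C, then exposed to compounds for 40 hr at 37 °C in complete medium. Viability measured as intracellular ATP by CellTiter-Glo luminescence; AC50 from Hill fits.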
A short description of experiment [3]: Cellular Toxicity (caspase-3) H-4-II-E (AID 663).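 Also: cells exposed to compound for 16 hr before readout.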 To be noted: H-4-II-E rat hepatoma; Potency: caspase-3 activation; caspase-3 activation: at 92.2 µM (top of the series), scaled: DMSO 0%, 100 µM tamoxifen 100%. In outline: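 Apoptosis induction is scored as increased luminescence from caspase 3/7 substrate cleavage in rat hepatoma H-4-II-E cells exposed to compound for 16 hr. Activity is scaled between DMSO and 100 uM tamoxifen.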

A short description of experiment [4]: Cellular Toxicity (caspase-3) MRC-5 (AID 659).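 Also: 0% = DMSO basal and 100% = 10 µM staurosporine.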 In outline: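 Concentration-dependent caspase 3/7 activation is measured in human normal lung fibroblasts (MRC-5) following 16-hour treatment. AC50 values come from standard Hill-equation modeling of luminescence normalized to DMSO and 10 uM staurosporine.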
A short description of experiment [5]: MultiTox-Fluor Cytotoxicity Assay - LYMP1-001 - Live Cells (AID 947). Also: potency is read from the fitted curve at half-maximal effect.
A short description of experiment [6]: MultiTox-Fluor Cytotoxicity Assay - LYMP1-002 - Dead Cells (AID 960). Also: nearly all actives have a fitted effect of over 60% in size. Also: potency is read from the fitted curve at half-maximal effect. In outline: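 Human lymphoblastoid cells (LYMP1-002), 2500/well in complete medium, were exposed to compounds for 16 hr at 37 C. Dead-cell protease activity was read as bis-AAF-R110 fluorescence (Ex/Em 485/520), normalized to DMSO and 15 uM tetraoctylammonium bromide; AC50 from Hill fits.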

The nature of experiment [7]: MultiTox-Fluor Cytotoxicity Assay - LYMP1-003 - Live Cells (AID 962). Also: potency is read from the fitted curve at half-maximal effect. A digest of the protocol: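 LYMP1-003 human lymphoblastoid cells (2500/well) in complete medium were preincubated 5 hr at 37 C, then exposed to compounds for 16 hr at 37 C. Live-cell protease cleavage of GF-AFC read by fluorescence (Ex/Em 405/510); AC50 from Hill fits.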
A short description of experiment [8]: Cell Viability - LYMP2-005 (AID 967). Also: potency is read from the fitted curve at half-maximal effect. In outline:
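Human lymphoblastoid LYMP2-005 cells, 2,500 per well in complete medium, rested 5 h at 37C then compound-treated 24 h at 37C. Intracellular ATP read by CellTiter-Glo luminescence after 30 min at room temperature; AC50 from Hill-equation fits of concentration-response data.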

Experiment [9] can be described thus: Cell Viability - LYMP2-011 (AID 969). Also: nearly all actives have a fitted effect of over 60% in size. Also: potency is read from the fitted curve at half-maximal effect. In outline: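 Human lymphoblastoid cells (2500/well) were plated in complete medium, preincubated 5 hr at 37 C, then exposed to compounds for 24 hr at 37 C. Intracellular ATP was read by CellTiter-Glo luminescence, and AC50 came from Hill-equation concentration-response fits.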
Experiment [10] is described as follows: Cell Viability - LYMP2-013 (AID 970). Also: nearly all actives have a fitted effect of over 55% in size. Also: potency is read from the fitted curve at half-maximal effect. In outline:
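Human lymphoblastoid cells, 2500/well, were preincubated 5 hr at 37 C, then treated with compounds for 24 hr at 37 C in complete medium. Intracellular ATP was read by CellTiter-Glo luminescence; AC50 from Hill-equation fits of concentration-response data.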

Experiment [11] is described as follows: Cell Viability - LYMP2-015 (AID 971). Also: nearly all actives have a fitted effect of over 55% in size. Also: potency is read from the fitted curve at half-maximal effect. In outline: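 Human lymphoblastoid cells (2500/well) in complete medium were preincubated 5 hr at 37 C, then compound-treated 24 hr at 37 C. Intracellular ATP was read by CellTiter-Glo luminescence after 30 min at room temperature; AC50 came from Hill-equation concentration-response fits.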
Experiment [12] can be described thus: Cell Viability - LYMP2-023 (AID 975). Also: nearly all actives have a fitted effect of over 55% in size. Also: potency is read from the fitted curve at half-maximal effect. In outline: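 Human lymphoblastoid cells (2500/well) were preincubated 5 hr at 37 C, then exposed to compounds for 24 hr at 37 C in complete medium. Cellular ATP was read by CellTiter-Glo luminescence, and AC50 came from Hill-equation fits.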
Experiment [13] can be described thus: Cell Viability - LYMP2-025 (AID 976). Also: potency is read from the fitted curve at half-maximal effect. In outline: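 Human lymphoblastoid LYMP2-025 cells (2500/well) were pre-incubated 5 hr at 37 C, then treated with compounds for 24 hr at 37 C in complete medium. Viability was read as intracellular ATP by CellTiter-Glo luminescence; AC50 from Hill fits.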
The nature of experiment [14]: Cell Viability - LYMP2-002 (AID 977).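 Also: compound exposure lasted 24 h at 37 °C.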 Also: potency is read from the fitted curve at half-maximal effect. In outline: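 Cytotoxicity is scored as concentration-dependent loss of cellular ATP in a human lymphoblastoid line after 24 hr compound treatment at 37 C. AC50 is obtained by modelling concentration-response data with the Hill equation.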
Experiment [15] can be described thus: Cell Viability - LYMP2-006 (AID 978). Also: nearly all actives have a fitted effect of over 60% in size. Also: potency is read from the fitted curve at half-maximal effect. A digest of the protocol:
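Human lymphoblastoid cells (LYMP2-006), 2500/well in complete medium, were treated with compound for 24 hr at 37 C. Cellular ATP was read by CellTiter-Glo luminescence after 30 min, and AC50 values came from Hill-equation fits of concentration-response data.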

Experiment [16] in a line: Cell Viability - LYMP2-010 (AID 981). Also: nearly all actives have a fitted effect of over 55% in size. Also: potency is read from the fitted curve at half-maximal effect. A digest of the protocol: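 Human lymphoblastoid LYMP2-010 cells (2500/well) were preincubated 5 hr at 37 C, then exposed to compounds for 24 hr at 37 C in complete medium. Intracellular ATP was measured by CellTiter-Glo luminescence after 30 min at room temperature; AC50 from Hill-fitted concentration-response.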
A short description of experiment [17]: Cell Viability - LYMP2-012 (AID 982). Also: potency is read from the fitted curve at half-maximal effect.
A short description of experiment [18]: Cell Viability - LYMP2-014 (AID 983). Also: nearly all actives have a fitted effect of over 50% in size. Also: potency is read from the fitted curve at half-maximal effect. In outline:
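Human lymphoblastoid cells (2500/well) were pre-incubated 5 hr at 37 C, then exposed to compounds in complete medium for 24 hr at 37 C. Intracellular ATP was read by CellTiter-Glo luminescence after 30 min at room temperature; AC50 from Hill fits.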

Experiment [19] can be described thus: Cell Viability - LYMP2-026 (AID 989). Also: nearly all actives have a fitted effect of over 50% in size. Also: potency is read from the fitted curve at half-maximal effect. In outline:
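Human lymphoblastoid cells (2500/well) in complete medium were preincubated 5 hr at 37 C, then exposed to compounds for 24 hr at 37 C. Cellular ATP was read by CellTiter-Glo luminescence; AC50 from Hill-equation fits of concentration-response data.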

A short description of experiment [20]: Cell Viability - LYMP1-002 - Assay at 24 hr (AID 993). Also: potency is read from the fitted curve at half-maximal effect. A digest of the protocol: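 Human lymphoblastoid LYMP1-002 cells, 2500/well in complete medium, were treated with compounds for 24 h at 37 C; intracellular ATP was read by CellTiter-Glo luminescence. AC50 values came from Hill-equation fits of qHTS concentration-response data.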

In the case of `CC/C(=C(\c1ccccc1)c1ccc(OCCN(C)C)cc1)c1ccc(O)cc1`, the Potency entry in experiment [1] was “inactive”. In addition, in experiment [2], the Potency was 31.6 µM (active). Also, the caspase-3 activation in [3] was 124% (active).

For the compound `Nc1ccc2cc3ccccc3cc2c1`, the Potency entry in experiment [2], in experiment [5], in [6], in experiment [7], in experiment [8] and in experiment [9] was “inactive” each time. Besides, the Potency entry in experiment [10], in [11], in experiment [12], in [13], in [14] and in experiment [15] was “inactive” in each case. Moreover, the Potency result in experiment [16], in experiment [17], in [18], in experiment [19] and in experiment [20] was “inactive” each time. In addition, the compound was classed as inactive in experiment [4]. Moreover, in [3], the caspase-3 activation is -0.822%.

As for `c1ccc2c(c1)ccc1cc3c(ccc4ccccc43)cc12`, the Potency result in [2], in [5], in experiment [6], in experiment [7], in experiment [8] and in experiment [9] was “inactive” each time. Also, the Potency entry in experiment [10], in [11], in experiment [12], in experiment [13], in experiment [14] and in experiment [15] was “inactive” in each case. For the same compound, the Potency entry in [16], in experiment [17], in experiment [18], in experiment [19] and in [20] was “inactive” each time. Besides, the result in experiment [4] was inactive. In addition, the caspase-3 activation in experiment [3] was -1.53%.

As to `C=CC(=O)OCC(CO)(COC(=O)C=C)COC(=O)C=C`, the Potency result in experiment [1] was “inactive”. For the same compound, the Potency in [2] was 50.1 µM (active).

For the compound `CCCCCCCC[N+](CCCCCCCC)(CCCCCCCC)CCCCCCCC`, the Potency entry in experiment [1] is “inactive”. Further, the Potency in experiment [2] is 12.6 µM (active); in experiment [5], 10 µM (active); in experiment [6] it was 3.16 µM (active); in experiment [7], 12.6 µM (active); in experiment [8], 7.94 µM (active); in experiment [9], 6.31 µM (active). Besides, the Potency in experiment [10] was 7.94 µM (active); in experiment [11], 7.94 µM (active); in experiment [12], 7.94 µM (active); in experiment [13], 12.6 µM (active); in [14], 7.94 µM (active); in experiment [15] it was 5.01 µM (active). For the same compound, the Potency in experiment [16] was 3.16 µM (active); in [17], 3.98 µM (active); in experiment [18], 6.31 µM (active); in experiment [19], 7.94 µM (active); in [20], 3.16 µM (active).

For the compound `O=C(/C=C/c1ccc(O)c(O)c1)OC1C[C@](O)(C(=O)O)C[C@@H](O)[C@H]1O` (stereo partly specified), the Potency result in experiment [1], in experiment [2], in [5], in experiment [6], in experiment [7] and in experiment [8] was “inactive” in each case. For the same compound, the Potency result in experiment [9], in experiment [10], in experiment [11], in experiment [12], in [13] and in experiment [14] was “inactive” in each case. Moreover, the Potency entry in experiment [15], in experiment [16], in experiment [17], in experiment [18], in experiment [19] and in [20] was “inactive” each time. The compound was called inactive in experiment [4]. In addition, in experiment [3], the caspase-3 activation was 0.575% and -0.278%.

Regarding `O=C1OC2(c3cc(Br)c(O)c(Br)c3Oc3c2cc(Br)c(O)c3Br)c2c(Cl)c(Cl)c(Cl)c(Cl)c21`, the call in experiment [4] was inactive. For the same compound, in experiment [3], the caspase-3 activation was -0.639%. In addition, the Potency result in experiment [7], in experiment [8], in experiment [9], in experiment [12], in experiment [15] and in [16] was “inactive” each time. For the same compound, the Potency result in experiment [18], in [19] and in experiment [20] was “inactive” throughout.

Consider `C=C(C)c1ccccc1`, for which the Potency entry in [2], in [5], in experiment [6], in experiment [7], in [8] and in experiment [9] was “inactive” throughout. Moreover, the Potency result in experiment [10], in [11], in experiment [12], in experiment [13], in experiment [14] and in experiment [15] was “inactive” throughout. For the same compound, the Potency entry in [16], in experiment [17], in [18], in experiment [19] and in experiment [20] was “inactive” throughout. For the same compound, the outcome in experiment [4] was inactive. Further, the caspase-3 activation in experiment [3] is 1.07%.

For the origin of these results see PubChem BioAssay (NCATS).
